Unmarked numbers belong to inactive results. For some of these results: Entries with a potency or affinity are not part of this list. Activity calls are given as the source filed them. Unless noted, how the calls were made is not given here.

Assay [1] can be described thus: antimalarial activity against Dd2 strain (AID 2302;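 active means growth inhibition above 50% at the single 2 µM test dose, taken to imply half-maximal potency below 2 µM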;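 further: 0% = DMSO untreated growth and 100% = chloroquine plus artemisinin killed control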). The note with it: P. falciparum Dd2 in RBCs, LDH growth readout, 72 h; at 2 µM; hits give high values.
A short description of assay [2]: human hepatoma cell viability loss – ATP luminescence, cytotoxicity control for P. falciparum antimalarial project, primary screen (AID 2303;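 active means inhibition above 50%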;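 further: 0% = DMSO wells and 100% = digitonin-killed cells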). The note with it: HepG2 viability, 24-48 h, at 10 µM, hits give high values.
Assay [3] deals with L-lactate dehydrogenase (Plasmodium falciparum (isolate CDC / Honduras)) (UniProt Q27743). Briefly: PfLDH activity inhibition – cell lysate, 3D7 strain, counter-screen for P. falciparum growth inhibition project (AID 2304).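 Further: 0% = vehicle and 100% = reference inhibitor.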 The note with it: P. falciparum 3D7 crude extract, LDH APAD/NBT absorbance; at 2 µM; hits give high values. In general terms: A counterscreen serves to expose hits that act by an unwanted route or on another target.

Assay [4] in a line: inhibition of 3D7 malaria parasite growth – strain 3D7 (AID 2306).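 Further: 0% = DMSO wells and 100% = chloroquine plus artemisinin control wells.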 The note with it: P. falciparum 3D7 erythrocytic growth, LDH absorbance, 72 h; at 2 µM; hits give high values.
Assay [5] addresses Calcium-dependent protein kinase 1 (Plasmodium falciparum (isolate 3D7)) (UniProt P62344). Put plainly: PfCDPK1 kinase inhibitors, biochemical, TCAMS library (AID 1159585; cut-off not given, nearly all actives have IC50 up to about 0.98 µM;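 further: inhibitors leave more ATP so luminescence rises with inhibition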). The note with it: recombinant PfCDPK1, Kinase-Glo ATP depletion luminescence. A general note: Kinase-Glo reads ATP consumption through a luciferase reaction.
The target of assay [6] is Plasmodium falciparum protein kinase 6 (PK6, PF3D7_1337100) (UniProt Q8IDW1). Put plainly: PfPK6 kinase inhibitors, biochemical, TCAMS library (AID 1159586). The note with it: recombinant PfPK6, Kinase-Glo ATP depletion luminescence.
The target of assay [7] is Protein kinase 7 (PK7), Plasmodium falciparum 3D7 (PF3D7_0213400) (UniProt Q7YTF7). Briefly: inhibition of Plasmodium PK7 catalytic activity – biochemical, TCAMS antimalarial set, Kinase-Glo luminescence (AID 1159587). The note with it: recombinant PfPK7, Kinase-Glo ATP depletion luminescence.
Assay [8] concerns the target Calcium-dependent protein kinase 4 (Plasmodium falciparum (isolate 3D7)) (UniProt Q8IBS5). Put plainly: PfCDPK4 kinase inhibitors, biochemical, TCAMS library (AID 1159588; cut-off not given, nearly all actives have IC50 up to about 0.91 µM). The note with it: recombinant PfCDPK4, Kinase-Glo ATP depletion luminescence.

Sequence of Calcium-dependent protein kinase 1 (Plasmodium falciparum (isolate 3D7)) (P62344 whole entry, looked up): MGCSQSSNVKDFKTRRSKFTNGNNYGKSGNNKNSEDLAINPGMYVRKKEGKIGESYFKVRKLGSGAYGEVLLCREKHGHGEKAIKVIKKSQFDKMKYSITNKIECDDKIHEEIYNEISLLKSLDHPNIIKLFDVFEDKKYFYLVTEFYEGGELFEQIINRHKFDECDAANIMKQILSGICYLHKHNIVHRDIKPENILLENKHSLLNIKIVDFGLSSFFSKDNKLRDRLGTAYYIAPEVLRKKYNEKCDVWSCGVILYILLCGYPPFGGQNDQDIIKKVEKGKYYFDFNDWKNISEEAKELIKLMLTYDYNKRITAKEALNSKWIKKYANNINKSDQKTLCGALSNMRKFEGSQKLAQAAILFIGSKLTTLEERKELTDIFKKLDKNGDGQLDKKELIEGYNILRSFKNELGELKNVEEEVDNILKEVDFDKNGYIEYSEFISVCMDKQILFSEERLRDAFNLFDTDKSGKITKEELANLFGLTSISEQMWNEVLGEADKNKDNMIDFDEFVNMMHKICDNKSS
Sequence of Plasmodium falciparum protein kinase 6 (PK6, PF3D7_1337100) (Q8IDW1 1-305): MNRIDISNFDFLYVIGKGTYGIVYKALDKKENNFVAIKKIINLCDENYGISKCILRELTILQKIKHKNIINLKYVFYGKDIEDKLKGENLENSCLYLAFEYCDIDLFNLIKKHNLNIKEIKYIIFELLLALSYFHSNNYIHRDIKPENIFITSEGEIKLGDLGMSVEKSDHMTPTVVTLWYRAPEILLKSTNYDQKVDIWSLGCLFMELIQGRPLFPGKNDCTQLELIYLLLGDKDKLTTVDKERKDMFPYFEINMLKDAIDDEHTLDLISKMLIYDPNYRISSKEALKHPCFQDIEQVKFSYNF
Sequence of Protein kinase 7 (PK7), Plasmodium falciparum 3D7 (PF3D7_0213400) (Q7YTF7 1-343): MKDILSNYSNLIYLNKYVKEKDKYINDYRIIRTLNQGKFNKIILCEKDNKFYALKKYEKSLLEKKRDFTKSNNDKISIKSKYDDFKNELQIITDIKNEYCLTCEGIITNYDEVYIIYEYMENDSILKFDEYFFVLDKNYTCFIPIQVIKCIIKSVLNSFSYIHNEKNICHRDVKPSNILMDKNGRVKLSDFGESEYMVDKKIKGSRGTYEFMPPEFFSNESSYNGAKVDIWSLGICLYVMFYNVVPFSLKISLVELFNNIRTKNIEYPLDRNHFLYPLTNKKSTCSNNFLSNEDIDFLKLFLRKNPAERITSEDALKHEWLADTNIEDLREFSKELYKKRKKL
Sequence of Calcium-dependent protein kinase 4 (Plasmodium falciparum (isolate 3D7)) (Q8IBS5 whole entry, looked up): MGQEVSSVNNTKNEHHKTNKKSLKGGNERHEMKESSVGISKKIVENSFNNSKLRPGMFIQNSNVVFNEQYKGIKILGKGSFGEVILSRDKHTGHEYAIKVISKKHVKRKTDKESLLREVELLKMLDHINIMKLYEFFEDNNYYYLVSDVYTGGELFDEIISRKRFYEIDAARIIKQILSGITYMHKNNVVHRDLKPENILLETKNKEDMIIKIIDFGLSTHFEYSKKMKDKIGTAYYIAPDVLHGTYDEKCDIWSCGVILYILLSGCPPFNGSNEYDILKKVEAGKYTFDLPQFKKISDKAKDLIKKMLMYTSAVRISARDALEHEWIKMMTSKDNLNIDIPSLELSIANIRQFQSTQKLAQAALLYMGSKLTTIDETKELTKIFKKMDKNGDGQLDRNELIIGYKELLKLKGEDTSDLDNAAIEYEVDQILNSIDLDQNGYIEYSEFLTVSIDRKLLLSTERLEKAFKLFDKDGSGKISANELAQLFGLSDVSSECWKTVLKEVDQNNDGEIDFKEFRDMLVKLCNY
Sequence of L-lactate dehydrogenase (Plasmodium falciparum (isolate CDC / Honduras)) (Q27743 whole entry, looked up): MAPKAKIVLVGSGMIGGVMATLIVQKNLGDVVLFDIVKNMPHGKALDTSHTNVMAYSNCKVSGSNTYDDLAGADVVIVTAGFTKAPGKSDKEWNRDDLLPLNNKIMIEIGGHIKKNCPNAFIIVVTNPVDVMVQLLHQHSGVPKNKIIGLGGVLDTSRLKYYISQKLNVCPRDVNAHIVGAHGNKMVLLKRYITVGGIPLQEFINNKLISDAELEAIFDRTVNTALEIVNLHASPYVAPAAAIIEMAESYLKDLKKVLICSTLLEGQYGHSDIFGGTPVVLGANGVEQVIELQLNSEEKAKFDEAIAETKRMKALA

As a reminder, the inhibition is the drop in the measured response relative to a control, in per cent. Regarding `COc1ccccc1C1CN(CCNC(=O)c2ncc(C)[nH]2)Cc2ccccc2O1` (stereo not given), the growth inhibition is 86% (active) in assay [1] and 90% (active) in assay [4]. Further, the inhibition in assay [2] was 4%; in assay [3], 0%. Further, the result in assay [5], in assay [6], in assay [7] and in assay [8] was inactive.
For the molecule `CN(C)C(CNC(=O)c1cc(-c2ccncc2)c(-c2cc3ccccc3[nH]2)o1)c1ccccc1` (stereo not given), the growth inhibition in assay [1] is 62% (active); in assay [4], 96% (active). Further, the results for the inhibition in assay [2] and in assay [3] were 3% and -2%, respectively. For the same molecule, the result in assay [5], in assay [6], in assay [7] and in assay [8] was inactive.
As to `Cc1ccccc1C1CCN(C2CCC(NC(=O)/C=C/c3c(F)ccc(F)c3F)CC2)CC1` (stereo not given), the growth inhibition in assay [1] is 33%; in assay [4], 82% (active). The inhibition in assay [2] was 37%; in assay [3], 1%. In addition, the result in assay [5], in assay [6], in assay [7] and in assay [8] was inactive.
With `CCc1nnc2sc(-c3cccc(NC(=O)c4ccc(OC)c(Cl)c4)c3)nn12`, the growth inhibition was 55% (active) in assay [1] and 92% (active) in assay [4]. For the same molecule, the inhibition in assay [2] is 3%; in assay [3], -2%. Further, the outcome in assay [5], in assay [6], in assay [7] and in assay [8] was inactive.
Regarding `COc1cc2nc(NCCn3nc(C)cc3C)nc(NCCc3ccccc3)c2cc1OC`, the growth inhibition in assay [1] was 100% (active); in assay [4], 103% (active). Also, the inhibition in assay [2] was 28%; in assay [3] it was -3%. For the same molecule, the outcome in assay [5], in assay [6], in assay [7] and in assay [8] was inactive.
`C=CCOc1ccc(CNC2CCN(Cc3ccccc3)CC2)cc1Br`: the growth inhibition in assay [1] is 8%; in assay [4], 92% (active). Also, the inhibition in assay [2] was 9%; in assay [3] it was -2%. The result in assay [5], in assay [6], in assay [7] and in assay [8] was inactive.
Take `COc1cc(F)c2ncc(Cl)c(CCN3CCC(NCc4ccc5c(n4)NC(=O)CO5)CC3)c2c1`: the growth inhibition in assay [1] is 19%; in assay [4] it was 89% (active). Also, the inhibition in assay [2] was 20%; in assay [3] it was -1%. Also, the outcome in assay [5], in assay [6], in assay [7] and in assay [8] was inactive.
As to `COc1ccc2nccc(NC(=O)C3(O)CCC(NCc4ncc5c(c4Cl)OCCO5)CC3)c2n1` (stereo not given), the figures for the growth inhibition in assay [1] and in assay [4] were 59% (active) and 83% (active), respectively. In addition, the inhibition is 21% in assay [2] and -1% in assay [3]. Further, the result in assay [5], in assay [6], in assay [7] and in assay [8] was inactive.
For `COC(=O)c1ccc(OCC(O)CO)cc1O` (stereo not given), the growth inhibition in assay [1] was 23%; in assay [4], 101% (active). Moreover, the figures for the inhibition in assay [2] and in assay [3] were 4% and 5%, respectively. Besides, the result in assay [5], in assay [6], in assay [7] and in assay [8] was inactive.
As to `O=C(NCc1ccc(F)cc1)Nc1cccc(-c2ccc(-c3nc4ccc(F)cc4[nH]3)cc2)c1`, the growth inhibition in assay [1] is 96% (active); in assay [4], 101% (active). Further, the values for the inhibition in assay [2] and in assay [3] were 7% and -3%, respectively. Also, the result in assay [5], in assay [6], in assay [7] and in assay [8] was inactive.
For `CS(=O)(=O)NCCCNCc1ccc(-c2ccc(-c3nc4ccc(C(F)(F)F)cc4[nH]3)cc2)cc1`, the growth inhibition was 83% (active) in assay [1] and 100% (active) in assay [4]. Further, the inhibition is 25% in assay [2] and 1% in assay [3]. Further, the result in assay [5], in assay [6], in assay [7] and in assay [8] was inactive.
As to `Cc1ccc(NC(=O)c2c(C)noc2-c2snnc2C)cc1`, the growth inhibition is 71% (active) in assay [1] and 92% (active) in assay [4]. Also, the inhibition in assay [2] is 1%; in assay [3] it was 3%. For the same molecule, the result in assay [5], in assay [6], in assay [7] and in assay [8] was inactive.
As for `O=C(Nc1cccc(-c2nn3ccccc3c2-c2ccnc(Nc3ccccc3)n2)c1)c1c(F)cccc1F`, the growth inhibition in assay [1] and in assay [4] was 98% (active) in each case. Moreover, the values for the inhibition in assay [2] and in assay [3] were 69% (active) and -6%, respectively. The outcome in assay [5], in assay [6], in assay [7] and in assay [8] was inactive.
As to `Clc1ccc(-c2cc(-c3csc(NCCN4CCCCC4)n3)on2)cc1`, the growth inhibition is 30% in assay [1] and 91% (active) in assay [4]. Moreover, the inhibition in assay [2] was 81% (active); in assay [3], -9%. The outcome in assay [5], in assay [6], in assay [7] and in assay [8] was inactive.
Regarding `CN(C)c1ccc(C=Cc2nc(=O)c3ccccc3o2)cc1`, the figures for the growth inhibition in assay [1] and in assay [4] were 97% (active) and 96% (active), respectively. For the same molecule, the inhibition in assay [2] is 6%; in assay [3], 0%. For the same molecule, the outcome in assay [5], in assay [6], in assay [7] and in assay [8] was inactive.
Regarding `Cc1ccc(Cn2ncc(NC3CCNCC3)c(Cl)c2=O)cc1NC(=O)Nc1ccc(-c2ccccc2)cc1`, the growth inhibition in assay [1] is 61% (active); in assay [4] it was 99% (active). For the same molecule, the inhibition in assay [2] is 18%; in assay [3], -2%. Besides, the result in assay [5], in assay [6], in assay [7] and in assay [8] was inactive.
As to `CC(C)OC(=O)c1ccc(NC(=O)N[C@@H](Cc2ccc(O)cc2)C(=O)NC2CCC(CCN3[C@@H]4CC[C@H]3c3ccccc34)CC2)cc1` (stereo not given in full), the growth inhibition in assay [1] is 67% (active); in assay [4], 95% (active). Further, the inhibition in assay [2] and in assay [3] was 3% each time. Besides, the outcome in assay [5], in assay [6], in assay [7] and in assay [8] was inactive.
In the case of `O=C(NCCc1ccc(O)cc1)n1c2ccccc2c2ccccc21`, the growth inhibition in assay [1] is 76% (active); in assay [4], 83% (active). Also, the inhibition in assay [2] was 3%; in assay [3], -1%. For the same molecule, the result in assay [5], in assay [6], in assay [7] and in assay [8] was inactive.
Turning to `COc1ccccc1N=C1SC(=Cc2cn(CC(=O)N3CCCc4ccccc43)c3ccccc23)C(=O)N1C1CCCCC1`, the growth inhibition was 99% (active) in assay [1] and 100% (active) in assay [4]. The figures for the inhibition in assay [2] and in assay [3] were 10% and 2%, respectively. The outcome in assay [5], in assay [6], in assay [7] and in assay [8] was inactive.
`CCOC(=O)c1ccc(NC(=O)Nc2cccc(-c3ccc(-c4nc5c(C)cccc5[nH]4)s3)c2)cc1`: the growth inhibition in assay [1] was 99% (active); in assay [4], 100% (active). In addition, the inhibition in assay [2] was 44%; in assay [3] it was 4%. The result in assay [5], in assay [6], in assay [7] and in assay [8] was inactive.

Source of the values: PubChem BioAssay.
